Measurements published in PubChem BioAssay (NCI).
This is part of a sample that, as a whole, favours compounds with a hit. Of some 83,000 tested, about 20% had one in any assay.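 Assay: single dose, 48 h. Readout: percent growth (0 = no net growth; negative = cell death). Active: <10.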 A number with no mark means an inactive call. The source made the active and inactive calls.

These molecules were tested on DU-145 prostate (assay: NCI-60 one-dose screen, 48 h (100 = growth as untreated, 0 = no growth, -100 = all killed)). Details: 10 µM unless noted.

Row | Compound | growth
1 | Cc1ccc(Cl)cc1Nc1nc(C(F)(F)F)ccc1C(=O)N/N=C/c1cccnc1 | 41.5%
2 | Fc1ccc(-c2nn(-c3ccccc3)cc2-c2nc3ccccc3o2)cc1 | 90.1%
3 | CCOC(=O)C(=Cc1cccc(Br)c1)C(=O)OCC | 4.57% (active)
4 | COc1cccc(NC(=O)Cn2cc(CN3CCN(c4ccnc5cc(Cl)ccc45)CC3)nn2)c1 | 104%
5 | CCOC(=O)c1cc2c(=O)oc3ccccc3c2oc1=O | 116%
6 | O=C(Nc1cc(Cl)ccc1O)c1ccc(Nc2ccnc(C(F)(F)F)c2)cc1 | 42.9%
7 | C=C(C)[C@@H]1CC[C@]2(C(=O)O)CC[C@]3(C)[C@H](CC[C@@H]4[C@@]5(C)C[C@@H](Cc6cn(CCO[C@@H]7O[C@H](COC(C)=O)[C@H](OC(C)=O)[C@H](OC(C)=O)[C@H]7OC(C)=O)nn6)[C@H](O)C(C)(C)[C@@H]5CC[C@]43C)[C@@H]12 | 81.8%
8 | CC(C)CCC[C@@H](C)[C@H]1CC[C@H]2[C@@H]3CC=C4C[C@@H](C(C(=O)O)C(=O)O)CC[C@]4(C)[C@H]3CC[C@]12C | -83.5% (active)
9 | O=S(=O)(Nc1ccc(Cl)cc1)c1ccc(-c2cnc(C3CC3)o2)cc1 | 12.6%
10 | C#CCOc1ccc2ncnc(Nc3ccc(NC(=O)CCl)cc3)c2c1 | 18.1%
11 | CCOC(=O)C1=C(NC)OCC1=O | 110%
12 | COC(=O)c1c2c(c(C)[n+]([O-])c1C)C(=O)C=C(NCc1ccc(Br)cc1)C2=O | -87.7% (active)
13 | CCN(CC)CCOc1ccc(-c2c(-c3ccccc3)c(=O)oc3ccccc23)cc1 | 121%
14 | Nc1nc(=S)c2ncn(C3OC(COP(=O)(O)O)C(O)C3O)c2[nH]1 (configuration not stated) | 22.6%
15 | COc1ccc(/C=N/NC(=O)CCN2c3ccccc3Sc3ccccc32)cc1 | 102%
16 | c1cnc2[nH]cc(-c3csc(-c4cn(CCCN5CCOCC5)c5ccccc45)n3)c2c1 | 82%

Row | Compound | growth
17 | S=C1CCSC(=S)N1CCCN1C(=S)CCSC1=S | 73.3%
18 | COc1ccc(C(=O)Nc2ncc(Cc3ccc(F)cc3)s2)cc1 | 16.2%
19 | C=C1C(=O)O[C@H]2[C@H]1CC/C(COC(=O)NCc1cc[nH]c1)=C\CC[C@@]1(C)O[C@@H]21 | 12.4%
20 | CN(C)CCCC1(c2ccc(F)cc2)OCc2cc(-c3cccc4[nH]ccc34)ccc21 (configuration not stated) | 18.9%
21 | COC(C(=O)[C@@H](O)[C@@H](C)O)[C@@H]1Cc2cc3cc(O[C@H]4C[C@@H](O[C@H]5C[C@@H](O)[C@H](O)C(C)O5)[C@H](O)C(C)O4)c(C)c(O)c3c(O)c2C(=O)[C@H]1O[C@H]1C[C@@H](O[C@H]2C[C@@H](O[C@H]3C[C@@H](O)[C@H](OC)C(C)O3)[C@@H](O)C(C)O2)[C@H](O)C(C)O1 (some centres not stated) | 12%
22 | CCNc1cc(-c2cccc(OC(F)(F)F)c2)nc2ccc(N3CCCC3)cc12 | 28.6%
23 | CCNc1nc(-c2ccc(Cl)c(OC)c2)c(-c2ccnc(NCCCNS(=O)(=O)c3ccc(Cl)cc3)n2)s1 | 74.3%
24 | Cc1nc2c(=O)[nH]c(SCC(=O)Nc3cccc(F)c3)nc2[nH]c1=O | 109%
25 | Cc1ccc(-c2nc3nc(-c4ccc(F)cc4)nc(N4CCNCC4)c3o2)cc1 | 41.7%
26 | O=C(/C=C(/C=C/c1cccc2[nH]ccc12)OB(F)F)/C=C/c1cccc2[nH]ccc12 | 2.94% (active)
27 | Oc1c(Cl)cc(Cl)c2ccc(Cn3cc(-c4cc(C(F)(F)F)cc(C(F)(F)F)c4)nn3)nc12 | 21.9%
28 | CC[C@@H](C(=O)[C@@H](C)[C@@H](O)[C@H](C)[C@@H]1O[C@@H]([C@@H](CC)C(=O)NCCc2ccc(F)cc2)CC[C@@H]1C)C1O[C@]2(C=CC(=O)[C@]3(CC[C@@](C)([C@H]4CC[C@](O)(CC)[C@H](C)O4)O3)O2)[C@H](C)C[C@@H]1C (some centres not stated) | 50.5%
29 | c1cc2[nH]ncc2cc1-c1nc2ccc3[nH]ncc3c2c2c1CCCC2 | 23.3%
30 | C#CCOc1cccc(Nc2ncnc3c(NC(=O)C=C)cccc23)c1 | -1.57% (active)
31 | N#Cc1cnc(NCCc2ccncc2)nc1-n1cnc2ccccc21 | 51.9%
32 | CCOC(=O)c1c(NC(=O)c2ccc(C(C)C)cc2)sc2c(CN(C)C)c(O)ccc12 | 78.2%
